High-throughput results (PubChem BioAssay)
hcDAF12 agonist = H. contortus DAF-12 nuclear receptor activators, primary screen, cell-based, luminescence, HEK293, lit1-tk-luc reporter; AID 652067, 2013; 1.4% of 370,000 active; HEK293 hcDAF-12 lit1-tk-luc reporter; 0% DMSO, 100% Δ7-dafachronic acid; activation, % at 6.8 µM;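 active = activation above the mean of all tested compounds plus 3 SD, cut at about 5.5% in these data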;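 note: 100% = response to 3 µM Δ7-dafachronic acid high control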
DAX1 inh-1 = DAX1 (NR0B1) inhibitors on StAR promoter, primary screen, cell-based, luminescence, SF-1 (NR5A1), full-length DAX-1. HEK293T StAR-luciferase reporter, SF-1/DAX-1 repression relief. inhibition, % at 6.8 µM. 1.1% of 370,000 active. AID 652010, 2013;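 active = inhibition above the mean over all tested compounds plus 3 SD, cut at about 3.6% in these data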;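 note: 0% = DAX-1 cells with DMSO and 100% = cells lacking DAX-1 with DMSO; higher inhibition means more luminescence from relief of DAX-1 repression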
hgDAF-12 ag = H. glycines DAF-12 receptor agonists, primary screen, cell-based, luminescence, HEK293, GAL4 fusion, UAS-luciferase; 1.8% of 370,000 active; Nuclear hormone receptor DAF-12 (Heterodera glycines), GAL4 fusion; activation, % at 6.8 µM; HEK293 GAL4-hgDAF12 UAS-luciferase reporter, agonist luminescence; normalized to butyrate control; AID 687014, 2013;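 active = activation above a cutoff set at the mean of all screened compounds plus 3 SD, cut at about 10% in these data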;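 note: 0% = DMSO wells and 100% = sodium butyrate wells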
SMARCA2 activ = SMARCA2 (BRM) function activators, primary screen, cell-based, luminescence, high throughput; 1% of 370,000 active; MG213 cells, MMTV-luciferase reporter, dexamethasone, overnight; AID 652017, 2013; activation, % at 9.1 µM; in the data active = activation above about 7.8%;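 note: 0% = vehicle wells and 100% = reference activator wells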
ssDAF12 agonist = S. stercoralis DAF-12 nuclear receptor activators, primary screen, cell-based, luminescence, HEK293, GRIP1 co-expression, lit1-tk-luc; HEK293 ssDAF-12/GRIP1 lit1-tk-luc reporter; % of 3 µM dafachronic acid response; activation, % at 6.8 µM; 1% of 370,000 active; Nuclear hormone receptor DAF-12 (Strongyloides stercoralis); AID 652126, 2013;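 active = activation above the mean over all tested compounds plus 3 SD, cut at about 0.9% in these data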;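 note: 0% = DMSO-only wells and 100% = 3 µM delta7-dafachronic acid wells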
DAX1 inh-2 = DAX1 (NR0B1) inhibitors, primary screen, cell-based, HEK293, Gal4-DAX1, luciferase luminescence; Nuclear receptor subfamily 0 group B member 1 (Homo sapiens), P51843; HEK293 Gal4-DAX1 luciferase reporter; inhibition, % at 6.75 µM; 0.99% of 340,000 active; AID 504766, 2011;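 active = inhibition above the mean over all tested compounds plus 3 SD, cut at about 4.2% in these data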;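 note: 0% = DAX1-transfected cells with DMSO and 100% = empty-vector control cells with DMSO; inhibition shows as a rise in luminescence from relieved DAX1 repression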
LXRb hcDAF ctr = LXR agonists, Gal4 luciferase reporter, confirmation, counter-screen for hcDAF-12 agonist project, cell-based, luminescence, HEK293, H. contortus campaign; shares compounds with hcDAF12 agonist; activation, % at 6.8 µM; 3,400 tested, under 10 active; HEK293 Gal4-LXR tk-luc reporter, 24 h; normalized: DMSO 0%, positive control 100%;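 active = mean percent activation of the reporter above a cutoff set as the average over tested compounds plus their standard deviation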
Target sequence (P55055 whole entry, looked up, the tested form may be a part): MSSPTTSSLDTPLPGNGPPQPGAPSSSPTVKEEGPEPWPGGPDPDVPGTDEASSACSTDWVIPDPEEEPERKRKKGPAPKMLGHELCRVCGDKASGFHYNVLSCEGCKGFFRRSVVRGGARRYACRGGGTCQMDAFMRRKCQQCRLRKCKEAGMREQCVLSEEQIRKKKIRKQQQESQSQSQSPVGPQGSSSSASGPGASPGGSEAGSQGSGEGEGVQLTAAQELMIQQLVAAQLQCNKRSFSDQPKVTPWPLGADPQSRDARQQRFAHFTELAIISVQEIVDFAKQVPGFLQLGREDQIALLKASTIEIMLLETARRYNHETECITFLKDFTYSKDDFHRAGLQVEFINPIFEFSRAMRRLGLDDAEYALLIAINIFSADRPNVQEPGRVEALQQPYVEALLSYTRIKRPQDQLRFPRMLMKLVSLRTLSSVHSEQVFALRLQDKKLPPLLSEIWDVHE
hcDAF12 conf = H. contortus DAF-12 receptor agonists, confirmation, cell-based, luminescence, HEK293, lit1-tk-luc, triplicate; shares compounds with hcDAF12 agonist; AID 743032, 2013; 61% of 3,400 active; HEK293 hcDAF-12 lit1-tk-luc reporter; % of Δ7-dafachronic acid response; activation, % at 6.8 µM;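 active = mean activation across triplicate tests above the threshold derived from the earlier primary screen, cut at about 5.5% in these data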;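 note: 0% = DMSO only wells and 100% = 3 µM Δ7-dafachronic acid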
* marks the source's active call; other numbers are inactive results; x = no result shown. This is a sample that favours compounds with a hit; in the whole collection about 4.8% have one here.

SMILES | hcDAF12 agonist | DAX1 inh-1 | hgDAF-12 ag | SMARCA2 activ | ssDAF12 agonist | DAX1 inh-2 | LXRb hcDAF ctr | hcDAF12 conf
Cc1cc(C)n(-c2ncccc2[N+](=O)[O-])n1 | 1 | -1 | 0 | -2 | 0 | 0 | x | x
O=C(/C=C/c1ccco1)Nc1nnc(-c2ccco2)s1 | 0 | 1 | 3 | 3 | 0 | 1 | x | x
Cc1cccc(-c2cc3c(nn2)-c2ccccc2C3=O)c1 | 6.6* | 1 | 5 | 5 | 1.7* | -1 | 1 | 8.6*
Cc1ccccc1NCc1nc2ccccc2n1C | 8.4* | 3 | 10 | 4 | 1.0* | 3 | 1 | 6.2*
O=C1CCN(Cc2ccccc2)C=C1c1ccc2ccccc2c1 | 9.4* | 2 | 11* | 8 | 1.0* | 3 | 1 | 7.0*
Cn1cc([N+](=O)[O-])c(C(=O)N/N=C\c2c[nH]c3ccccc23)n1 | 16* | 0 | -1 | 0 | 0 | 1 | 0 | 3
COc1ccc(-c2nnc(-c3ccc(F)cc3)o2)cc1 | 3 | 1 | 9 | 3 | 0 | 3 | x | x
O=C1CCC(=O)N1c1ccc(-c2nc3ccccc3s2)cc1 | 7.3* | 3 | 4 | 2 | 0 | 3 | 2 | 9.5*
COc1ccc(/C(C)=N/Nc2nc3ccccc3nc2C)cc1OC | 8.4* | 2 | 9 | 3 | 0 | 5.1* | 0 | 0
CCNC(=O)C1(C)CCN(C(=O)c2ccc(OC)cc2OC)C1 (stereo not given) | 1 | 0 | 2 | -3 | -1 | x | x | x
Fc1cccc(F)c1/C=N/Nc1ccccn1 | 7.1* | 1 | 13* | 0 | 1.5* | 5.2* | 0 | 10*
CC(C)[C@H](NC(=O)c1ccc(C(C)(C)C)cc1)C(=O)N1CCN(Cc2ccc3c(c2)OCO3)CC1 | -3 | -3 | 0 | -6 | -2 | -2 | x | x
NC1=NC(=O)S/C1=C\c1ccc(F)cc1 | 5 | 0 | 1 | -5 | -1 | 0 | x | x
Cc1cc(OC(C)CCN2CCC(C(O)(c3ccccc3)c3ccccc3)CC2)ccc1Br (stereo not given) | 6.8* | -1 | 6 | -9 | -1 | x | 0 | 3
O=C(NC(=S)Nc1nc(-c2ccccc2)cs1)c1cccs1 | 8.2* | 0 | 3 | 1 | 0 | 0 | 0 | 5
c1ccc2c(c1)ncc1cccn12 | 6.7* | 0 | 5 | 0 | 1.5* | 0 | 0 | 4
Cc1cc2occ(CC(=O)N(C)CC(=O)Nc3cccc(F)c3)c2cc1C | -1 | 1 | -1 | -2 | -1 | 1 | x | x
O=C(N/N=C/c1ccccc1)C(O)c1ccccc1 (stereo not given) | 6.7* | 0 | 0 | -2 | 0 | 0 | 0 | 5.6*
O=C(NCc1ccco1)c1cc(-c2cccc(Cl)c2)on1 | -1 | 0 | 1 | -1 | -1 | 1 | x | x
O=C(O)/C=C\C(=O)Nc1ccccc1C(=O)N1CCC(O)(c2ccc(Cl)cc2)CC1 | -2 | 1 | 0 | 4 | -1 | 1 | x | x
O=S(=O)(NCc1c(Cl)cccc1Oc1ccccc1)c1ccccc1 | 20* | 0 | -3 | -5 | -1 | 0 | 0 | -1
O=C(NC(=S)Nc1nc2ccccc2s1)c1ccco1 | 11* | 2 | 13* | 7 | 2.2* | 3 | 1 | 12*
CCOc1ccc(C(=O)N/N=C/c2ccc(SC)cc2)cc1 | -2 | 0 | 3 | -2 | -1 | 0 | x | x
Cc1cscc1NC(=O)/C=C/C(=O)O | 6.8* | 0 | 1 | -1 | 0 | x | 0 | 1
CSCC[C@H](NC(=O)C1CCN(S(=O)(=O)c2ccc(C)cc2C)CC1)c1nc2ccccc2[nH]1 | 0 | -1 | 0 | -1 | -1 | 0 | x | x
SMILES | hcDAF12 agonist | DAX1 inh-1 | hgDAF-12 ag | SMARCA2 activ | ssDAF12 agonist | DAX1 inh-2 | LXRb hcDAF ctr | hcDAF12 conf
CCn1cc(C(=O)N2CCN(c3ccccn3)CC2)c(=O)c2cc(S(=O)(=O)N(C)C3CCCCC3)ccc21 | -1 | 0 | -3 | 2 | -1 | 0 | x | x
Nc1c2c(nc3sc4c(c13)CCCC4)-c1ccccc1CC2 | 7.6* | 3 | 10 | 7 | 1.1* | 3 | 2 | 11*
Cc1ccc(NC(=O)C2CCCN2c2nn3c(=O)cc(C)nc3s2)cc1 (stereo not given) | 0 | 0 | 1 | 0 | 0 | 1 | x | x
CC(=O)N1CCCc2ccc(NS(=O)(=O)c3ccccc3)cc21 | -1 | 0 | -3 | -3 | -1 | -1 | x | x
COc1cccc2sc(Nc3nnc(-c4ccc(F)cc4)o3)nc12 | 7.8* | -1 | 4 | 4 | 0 | 0 | 0 | 4
CCCOc1ccc(C(=O)NC(=S)Nc2nc3ccccc3s2)cc1 | 6.9* | 1 | 2 | 2 | 0 | 1 | 0 | 7.6*
Cc1ccc(OC(=O)c2oc3ccc(F)cc3c2C)c(C)c1 | 8.1* | 0 | 11* | 5 | 1 | 1 | 0 | 3
O=C(N/N=C/c1c[nH]c2ccccc12)c1ccncc1 | 5 | 0 | 3 | 6 | 0 | 2 | x | x
N#Cc1cccc(S(=O)(=O)NCc2nnc3ccccn23)c1 | -2 | -2 | 6 | -1 | -1 | 1 | x | x
COc1ccc(CC(=O)NNC(=O)COc2ccc(Cl)cc2C)cc1S(=O)(=O)N1CCOCC1 | 1 | -3 | 1 | 0 | -1 | 1 | x | x
CCOC(=O)/C(=C\Nc1ccc(OCc2ccccc2)cc1)NC(=O)c1ccccc1 | -1 | -1 | 4 | 2 | -1 | x | x | x
